Pyk2 oligo antag: antagonists of Pyk2 self-association, primary screen, Q293 cells, FERM NanoBiT luminescence, HTS; AID 1347419, 2020; 99,000 tested, 0.83% active; z-score (the deposit names both 25 µM and 10 µM); hits give low values; Protein-tyrosine kinase 2-beta (Homo sapiens), Q14289;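 active means Z-score of -3 or lower, scaled per plate to the spread of control and sample wells; inactive means z-score above -3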;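 further: negative z-score means lost luminescence so less FERM oligomerization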
SDO1 yeast rescue: growth rescue of sdo1-depleted yeast, primary screen, S. cerevisiae, bone marrow failure model; S. cerevisiae sdo1-depleted JHY4D growth rescue, OD600 30 h; hits give high values; pdr5 snq2 efflux-pump mutant strain; z-score at 10 µM; 140,000 tested, 0.21% active;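 active means z-score above 3 at both the 24 hr and the 30 hr optical density reads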;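 further: z-score against mean and SD of all compound wells on the same plate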
PLK1 PBD inh: Plk1 polo box domain binding inhibitors, primary screen, biochemical, fluorescence polarization. Plk1 PBD phosphopeptide binding. inhibition, %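 (tested at about 20 µM)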. 97,000 tested, 0.13% active; in the data active means inhibition above about 34%, passing the limit was not always enough
Target sequence (P53350 whole entry, looked up, the tested form may be a part): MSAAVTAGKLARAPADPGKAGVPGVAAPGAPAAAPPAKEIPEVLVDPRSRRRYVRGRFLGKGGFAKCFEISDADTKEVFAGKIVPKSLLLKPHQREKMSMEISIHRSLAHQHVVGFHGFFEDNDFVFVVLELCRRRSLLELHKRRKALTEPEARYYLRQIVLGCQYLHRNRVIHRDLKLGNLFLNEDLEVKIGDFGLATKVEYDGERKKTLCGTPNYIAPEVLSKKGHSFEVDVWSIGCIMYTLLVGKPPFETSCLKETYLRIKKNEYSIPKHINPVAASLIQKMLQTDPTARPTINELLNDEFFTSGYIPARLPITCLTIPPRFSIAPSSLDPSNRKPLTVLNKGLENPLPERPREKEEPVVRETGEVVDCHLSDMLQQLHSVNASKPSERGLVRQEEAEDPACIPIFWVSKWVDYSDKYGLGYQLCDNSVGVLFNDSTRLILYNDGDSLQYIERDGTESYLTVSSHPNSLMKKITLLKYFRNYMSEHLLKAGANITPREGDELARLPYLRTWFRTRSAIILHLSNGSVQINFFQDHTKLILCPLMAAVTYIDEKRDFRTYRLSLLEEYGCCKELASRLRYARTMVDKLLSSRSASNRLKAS
Cav3 T inh: Cav3.2 calcium influx blockers – cell-based, Fluo-4 calcium fluorescence, FDSS, MLSMR library, primary screen. Voltage-dependent T-type calcium channel subunit alpha-1H (Homo sapiens), O95180. Cav3.2-expressing cells; hits give low values. B-score at 10 µM. 100,000 tested, 4% active. AID 449739, 2010;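 active means single-dose well whose peak fluorescence ratio is a statistical outlier from its plate by either plate-standardised score or position-corrected B-score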
PLK1 kinase inh: human PLK1 kinase inhibitors, primary screen, biochemical, TR-FRET | Serine/threonine-protein kinase PLK1 (Homo sapiens), P53350 | recombinant PLK1 kinase, TR-FRET peptide phosphorylation | inhibition, % at 10 µM | 97,000 tested, 0.53% active | AID 619, 2007;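 active means inhibition of 50% or more in the single-concentration screen; inactive means inhibition below 50%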;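 further: 0% = DMSO max control and 100% = H-89 dihydrochloride min control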
DAT uptake mod: changed hDAT dopamine uptake under cocaine IC80, either direction, primary screen, cocaine antagonist project, cell-based, LLC-PK1 hDAT, [14C]-dopamine uptake, MLSMR; Sodium-dependent dopamine transporter (Homo sapiens), Q01959; LLC-PK1 hDAT cells, [14C]-dopamine uptake with cocaine IC80; actives deviate in either direction; B-score at 10 µM; 110,000 tested, 1.3% active;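 active means Z score or B-score, a plate-position-corrected score, falls beyond the plate's 99.7% confidence bounds, in either direction; inactive means both scores lie inside the 99.7% bounds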;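 further: scored against the spread of the other compound wells on the same plate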
* = called active by the depositor. An excerpt weighted towards active compounds, which were near 4.7% of everything screened.

`COC(=O)c1cc(OC)cc(O)c1C(=O)c1c(O)cc(C)cc1O` gave Cav3 T inh 0.36 and DAT uptake mod 1.1.
`CCCC(=O)NCCc1nc2cc([N+](=O)[O-])ccc2n1C` gave SDO1 yeast rescue 0.32.
`COc1cccc(-c2nc3sc4c(c3c(=O)[nH]2)CCCCC4)c1` gave SDO1 yeast rescue -0.73.
`O=S(=O)(Nc1ccc(-c2nc3ccccc3o2)cc1)c1ccccc1` gave Pyk2 oligo antag -3.5*, SDO1 yeast rescue -1.8, PLK1 PBD inh 9, Cav3 T inh -1.9, PLK1 kinase inh 0 and DAT uptake mod 0.39.
For CN(C1=NC(=O)C(CC(=O)Nc2ccc(Br)cc2)S1)c1ccc(O)cc1 (stereo not given) the results were Pyk2 oligo antag -1.1, SDO1 yeast rescue 0.31, PLK1 PBD inh 9, Cav3 T inh 0.075, PLK1 kinase inh -2 and DAT uptake mod -4*.
O=C(Nc1ccc(Cc2ccncc2)cc1)c1ccc(Cl)c([N+](=O)[O-])c1 was read as Pyk2 oligo antag -0.23, SDO1 yeast rescue -2.1, PLK1 PBD inh 4, Cav3 T inh -8.7*, PLK1 kinase inh -13 and DAT uptake mod 0.83.
`O=C(c1ccccc1)c1cncc(Br)c1` gave Pyk2 oligo antag -0.02, SDO1 yeast rescue 0.26, PLK1 PBD inh -19, Cav3 T inh -0.55, PLK1 kinase inh -3 and DAT uptake mod -8.1*.
For Cc1cc(C(=O)CSc2nnc(Nc3ccccc3F)s2)c(C)n1CC1CCCO1 (stereo not given) the results were Pyk2 oligo antag 0.23, SDO1 yeast rescue -1.4, PLK1 PBD inh 11, Cav3 T inh -6.9*, PLK1 kinase inh -3 and DAT uptake mod 0.045.
Nc1c(C(=O)N2CCCCC2)sc(=S)n1-c1ccccc1 was read as Pyk2 oligo antag 0.07, SDO1 yeast rescue -1.5, PLK1 PBD inh 1, Cav3 T inh -0.53, PLK1 kinase inh -12 and DAT uptake mod 2.7*.
For Cc1c(CN(C)C(=O)/C=C/c2ccc([N+](=O)[O-])cc2)cnn1C the results were SDO1 yeast rescue 0.48.
O=C(NCC1(c2ccccc2)CCCC1)C(=O)NCC1(c2ccccc2)CCCC1 was read as Pyk2 oligo antag 0.72, SDO1 yeast rescue 1.4, PLK1 PBD inh -7, Cav3 T inh 0.79, PLK1 kinase inh -16 and DAT uptake mod -0.21.
Screening CCOC(=O)c1cc(C(C)(C)C)oc1CNC(=O)c1c(C)oc2c1CCCC2 returned Pyk2 oligo antag -0.52, SDO1 yeast rescue 0.19, PLK1 PBD inh -11, Cav3 T inh -4.6*, PLK1 kinase inh -22 and DAT uptake mod -0.8.
Screening CCOC(=O)N/N=C(\C)c1ccc(OC(F)F)cc1OC(F)F returned SDO1 yeast rescue 1.3.
Screening CCCCCC/C(=N\NS(C)(=O)=O)c1ccccc1 returned Pyk2 oligo antag -0.12, SDO1 yeast rescue -0.28, PLK1 PBD inh -1, Cav3 T inh -4.9*, PLK1 kinase inh -4 and DAT uptake mod -0.24.
Screening Cc1cc(C)cc(NC(=O)c2ccc(CSc3nnc(C)s3)cc2)c1 returned Pyk2 oligo antag 0.62, SDO1 yeast rescue -0.73, PLK1 PBD inh -12, Cav3 T inh -11*, PLK1 kinase inh -6 and DAT uptake mod -0.83.
CCN(CC)S(=O)(=O)c1cc([N+](=O)[O-])ccc1NNC(=O)Nc1ccc(F)cc1 was read as Pyk2 oligo antag -0.7, SDO1 yeast rescue 0.77, PLK1 PBD inh -18, Cav3 T inh -1.8, PLK1 kinase inh -14 and DAT uptake mod 0.0054.
For CCOc1cc(-c2c(C#N)c(N)nc3c2CCCC3)ccc1O the results were Pyk2 oligo antag -1.9, SDO1 yeast rescue -0.12, Cav3 T inh -0.23 and DAT uptake mod 0.03.
`CCOc1ccc2nc(NC(=O)c3ccc(S(=O)(=O)N4CCOCC4)cc3)sc2c1` gave Pyk2 oligo antag 0.75, SDO1 yeast rescue 0.03, PLK1 PBD inh 0 and PLK1 kinase inh 1.

Source: PubChem
